Among all 310,000 compounds or so, about 14,000 (4.5%) showed an effect of 50% or more. Effects have a minus sign here. This is one part of a sample in which strong results are shown more often than they occur.
target: human ether-à-go-go-related gene (hERG) potassium channel (human, UniProt Q12809); experiment: primary screen, population patch clamp on CHO cells stably expressing hERG; higher = less effect of the substance
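Note: peak tail current of the secondary pulse compared with the same well before compound.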

Sequence of human ether-à-go-go-related gene (hERG) potassium channel (Q12809 whole entry, looked up): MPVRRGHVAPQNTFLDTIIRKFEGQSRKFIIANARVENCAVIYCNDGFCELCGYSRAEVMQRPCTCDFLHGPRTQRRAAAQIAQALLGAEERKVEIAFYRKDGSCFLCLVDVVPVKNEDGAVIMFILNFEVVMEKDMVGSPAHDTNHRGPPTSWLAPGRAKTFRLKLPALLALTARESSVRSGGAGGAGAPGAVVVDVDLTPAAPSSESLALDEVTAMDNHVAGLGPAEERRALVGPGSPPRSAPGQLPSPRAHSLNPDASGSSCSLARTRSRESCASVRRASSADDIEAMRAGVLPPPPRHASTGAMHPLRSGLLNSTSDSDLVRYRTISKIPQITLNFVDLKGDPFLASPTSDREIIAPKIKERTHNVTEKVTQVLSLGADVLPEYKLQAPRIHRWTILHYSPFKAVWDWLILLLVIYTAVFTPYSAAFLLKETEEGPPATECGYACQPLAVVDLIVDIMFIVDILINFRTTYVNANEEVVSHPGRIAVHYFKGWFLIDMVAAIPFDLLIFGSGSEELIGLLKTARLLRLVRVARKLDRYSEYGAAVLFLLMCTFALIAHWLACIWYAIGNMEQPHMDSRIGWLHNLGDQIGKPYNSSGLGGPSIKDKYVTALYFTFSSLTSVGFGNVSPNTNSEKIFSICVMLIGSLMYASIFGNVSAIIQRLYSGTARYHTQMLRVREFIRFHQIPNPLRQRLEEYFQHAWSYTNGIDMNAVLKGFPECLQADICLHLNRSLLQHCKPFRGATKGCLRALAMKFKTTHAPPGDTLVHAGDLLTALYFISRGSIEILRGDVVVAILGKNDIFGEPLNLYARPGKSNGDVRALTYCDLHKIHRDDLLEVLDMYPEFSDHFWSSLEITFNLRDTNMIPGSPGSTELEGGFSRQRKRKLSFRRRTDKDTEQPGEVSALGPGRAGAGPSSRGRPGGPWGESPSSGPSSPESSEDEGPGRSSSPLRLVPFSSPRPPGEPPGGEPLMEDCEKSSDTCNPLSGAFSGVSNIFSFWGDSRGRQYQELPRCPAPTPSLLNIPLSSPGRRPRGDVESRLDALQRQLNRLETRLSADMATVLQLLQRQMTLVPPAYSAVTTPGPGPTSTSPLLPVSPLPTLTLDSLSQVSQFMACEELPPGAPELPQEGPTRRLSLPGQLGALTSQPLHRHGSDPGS

Row | SMILES | hERG current change (%, negative = inhibition) at 10uM [%]
1 | Clc1ccccc1-c1nnc(-c2ccccc2Cl)o1 | -2.56
2 | CCCCCC(=O)N/N=C/c1ccc(N(C)C)cc1 | -19.2
3 | Cc1nc(-c2cccnc2)sc1C(=O)N/N=C/c1ccccc1Cl | -75.5
4 | O=C1NC(=O)[C@]2(Cc3ccccc3N3CCN(c4ccccc4)CC32)C(=O)N1c1ccccc1 (stereo partly shown) | -7.93
5 | CC(C)c1nc(-c2ccc([N+](=O)[O-])cc2)cs1 | 1.87
6 | O=C(CCc1c[nH]c2ccccc12)N/N=C/c1ccc2c(c1)OCO2 | 6.33
7 | Cc1cccc(OCc2nnc(SCC(=O)Nc3cccc(C(=O)N4CCOCC4)c3)o2)c1C | -2.16
8 | O=C(CCCC(=O)N(c1ccc2c(c1)OCCO2)C(C(=O)NC1CCCCC1)c1ccc(F)cc1)Nc1ccccn1 (stereo not shown) | 10
9 | CCC(=O)N1C(Cc2ccccc2)COC1(C)C (stereo not shown) | -73.4
10 | O=C1OC(c2ccc3c(c2)OCO3)N(C(=O)c2ccc(Cl)c(Cl)c2)c2ccccc21 (stereo not shown) | 15.1
11 | CCOC(=O)C1C(=O)C=C(c2ccc(C)cc2)CC1c1cccc([N+](=O)[O-])c1 (stereo not shown) | -4.88
12 | N=c1c2c(-c3ccccc3)c(-c3ccccc3)n(Cc3ccco3)c2ncn1CCCO | -68.5
13 | Fc1ccccc1CN1CCC(Cc2ccccc2)CC1 | -24.4
14 | CCCCCCCN1C2=NCCCN2c2ccccc21.Cl | -58.5
15 | COc1ccc(CNc2ncc(-c3ccccc3)n2C)c2ccccc12.O=C(O)C(=O)O | -34.5
16 | Cc1ccc(C(=O)N2CCN(c3ccc(NC(=O)c4cccnc4)cc3)CC2)cc1 | -38.8
17 | COc1ccccc1N1CCN(/N=C/c2ccc(C(=O)O)cc2)CC1 | 16.3
18 | CCCNC(=O)c1cc(S(=O)(=O)N2CCc3ccccc32)cn1C | -0.715
19 | CN1CCc2c(c3ccccc3n2Cc2ccccc2)C1.Cl | -71.2
20 | NC(=O)CCCn1c(C(=O)c2cc(Cl)c(N)c(Cl)c2)c2ccc(C(F)(F)F)cc2[n+]1[O-] | -41.1
21 | COC(=O)c1cccc(NC(=O)CC2C(=O)NCCN2C(=O)Nc2cc(C)cc(C)c2)c1 (stereo not shown) | 11
22 | CCOC(=O)c1cc2c(=O)n3ccccc3nc2n(C(C)C)c1=NC(=O)c1ccncc1 | -67.5

Row | SMILES | hERG current change (%, negative = inhibition) at 10uM [%]
23 | OCCC1CN(Cc2cccnc2)CCN1CCc1ccccc1 (stereo not shown) | -34.8
24 | CCOc1ccc(S(=O)(=O)Nc2cc(OC)c(OC)cc2C(=O)O)cc1 | 3.94
25 | CN(NC(=O)c1ccccc1Cl)c1ncc(C(F)(F)F)cc1Cl | -1.95
26 | Cc1noc(C)c1S(=O)(=O)N(CC(=O)N1CCn2c1nc1ccccc12)c1ccc(C(C)C)cc1 | -14.9
27 | CS(=O)(=O)c1ccc2nc(NC(=O)c3ccc(N4C(=O)CCC4=O)cc3)sc2c1 | 6.3
28 | O=C1C(=O)N(CCc2c[nH]c3ccccc23)C(c2cccnc2)/C1=C(/O)c1ccccc1 (stereo not shown) | 2.24
29 | COc1ccc(-c2c[n+](CC(=O)N3c4ccccc4Sc4ccccc43)c3n2CCC3)cc1.[Cl-] | -38.2
30 | COc1cc(OC)cc(C(=O)NNC(=O)CCCOc2ccccc2)c1 | -18.4
31 | Cc1ccc(NC(=S)N2CCN(CCN3C(=O)c4cccc5cccc(c45)C3=O)CC2)cc1 | -1.29
32 | COc1ccc(-c2cc(C)no2)cc1S(=O)(=O)N1CCCN(Cc2ccc(F)cc2)C1 | -16.9
33 | COCCNc1ccc([N+](=O)[O-])cc1C(=O)Nc1cccc(C)n1 | -62.7
34 | CNCC[C@H](Oc1cccc2ccccc12)c1cccs1 | -37.8
35 | O=C(CCN1CCOCC1)Nc1ccc(F)cc1 | -10.5
36 | Cc1cccc(NC(=O)c2ccc3c(=O)n4c(nc3c2)CCCCC4)n1 | -67.2
37 | COc1ccc(C)cc1Nc1n[n+](-c2ccccc2)c(-c2cccc(Cl)c2Cl)s1.[Cl-] | 10
38 | O=C(CCN1CCN(Cc2ccccc2)CC1)Nc1ccccc1Cl | -46.2
39 | N#Cc1nc(-c2ccco2)oc1NCCCN1CCOCC1 | -54.9
40 | O=C(NCCCN1CCOCC1)NC12CC3CC(CC(C3)C1)C2 | 1.72
41 | Clc1ccc(Cn2c(-c3cccnc3Cl)nc3ccccc32)c(Cl)c1 | -22.1
42 | Cc1nc(N(C)Cc2ccccc2)c2c(C)c(C)sc2n1 | -14.8
43 | O=[N+]([O-])c1ccc(OC/C=C2\Oc3ccc([N+](=O)[O-])cc3C2N2CCOCC2)cc1 (stereo not shown) | -71.7
44 | CCC(C)c1ccc(OCc2ccc(C(=O)OC)o2)cc1 (stereo not shown) | -12.8

Row | SMILES | hERG current change (%, negative = inhibition) at 10uM [%]
45 | COc1ccc(N=N/C(C(C)=O)=C(/C)O)cc1 | -24.5
46 | OC1CCCN(c2ncnc3c2nnn3Cc2c(F)cccc2Cl)C1 (stereo not shown) | 0.989
47 | O=C(NCc1ccccc1)C1CCCN(c2cnccn2)C1 (stereo not shown) | -28.9
48 | COc1cc(/C=N/NC(=O)COc2ccc(-n3cnnn3)cc2)ccc1OCC(N)=O | 17.3
49 | O=C(CSc1c2c(nc3cc(Cl)ccc13)CCCC2)NCCN1CCOCC1 | 3.58
50 | COc1ccccc1N(CC(=O)NCC1CCCO1)C(=O)CNS(=O)(=O)c1ccccc1 (stereo not shown) | -0.369
51 | Cn1c(SCC(=O)NC2CCCCC2)nnc1-c1ccncc1 | 13.2
52 | CC1(C)CC(=O)C([N+](=O)[O-])=C(NCCCC(=O)O)C1.O | 15
53 | O=C(c1cc(-c2ccccc2)on1)N1CCCc2ccccc21 | -18.1
54 | O=C(CSc1nc2ncccc2[nH]1)NC1CCCC1 | 7.42
55 | Cn1c(=O)c2ncn(CC(=O)N=Nc3c(O)[nH]c4ccccc34)c2n(C)c1=O | 20.7
56 | COc1ccc(CN2CCN(Cc3cccc(Oc4ccccc4)c3)CC2)c(OC)c1OC.O=C(O)C(=O)O | -58
57 | COc1cccc(C(=O)NNS(=O)(=O)c2ccc(F)cc2)c1 | 9.31
58 | Cc1nc2sccn2c1-c1csc(NCc2ccccc2)n1 | 6.86
59 | CCOC(=O)c1ccc(-c2ccc(/C=C(\C#N)C(=O)NCc3cccs3)o2)cc1 | 18
60 | CCC(C)NC(=O)c1ccc(C(=O)c2ccccc2)cc1 (stereo not shown) | 12.7
61 | CCCCCCCN1C2=NCCN2c2ccccc21.Cl | -79.6
62 | CCN(CC)c1ccc(/C=N/NC(=O)c2cccc(S(=O)(=O)N3CCOCC3)c2)cc1 | -24.4
63 | O=C(CN1C(=O)NC2(CCCCC2)C1=O)N1CCN(S(=O)(=O)c2ccc(Cl)s2)CC1 | 4.79
64 | COc1cccc(NC(=O)c2ccc(-c3ccc([N+](=O)[O-])cc3)o2)c1 | -36.2
65 | Cc1ccc(-c2cc(C(=O)NCCCn3ccnc3)no2)cc1 | -42.9
66 | COCCn1c(SCC(=O)N2CCCCC2)nc2ccccc2c1=O | -49.3

Row | SMILES | hERG current change (%, negative = inhibition) at 10uM [%]
67 | O=C(CCc1ccccc1)Nc1cc(NC(=O)CCc2ccccc2)cc(C(=O)O)c1 | -22
68 | CC(=O)/C(N=Nc1nc2c([nH]1)c(=O)n(C)c(=O)n2C)=C(\C)O | 13.2
69 | CN1CCCN(C(c2ccccc2)c2ccc(Cl)cc2)CC1.Cl (stereo not shown) | -73.8
70 | Cc1cc(C)cc(N(CC(=O)N2CCOCC2)S(=O)(=O)c2ccccc2)c1 | -56.1
71 | Cc1cc2ncn(C(=O)N3CCCCC3)c2cc1C | 3.24
72 | COc1ccc(NC(=O)C23CC4CC(C2)CC(n2cnc(Br)n2)(C4)C3)c(OC)c1 | -23.4
73 | O=C(c1ccco1)N1CCN(C(=S)Nc2ccc(F)cc2)CC1 | -2.5
74 | Cc1ccc(N(CC(=O)N2CCN(Cc3ccccc3)CC2)S(C)(=O)=O)cc1C | -7.28
75 | NC(=O)COC(=O)c1ccccc1SCC(=O)NC1CCCCCCC1 | 12
76 | CC1(C)SC(=S)N(/N=C/c2ccc(O)cc2)C1N(O)C(=O)Nc1ccc([N+](=O)[O-])cc1 (stereo not shown) | -10.2
77 | COc1ccc(/C=N/N=C2\SC(CC(=O)O)C(=O)N2c2ccccc2)c(OC)c1 (stereo not shown) | 4.13
78 | CNC(=S)NC1CC2CCC(C1)N2Cc1ccccc1 (stereo not shown) | -16.5
79 | O=C(c1ccc([N+](=O)[O-])cc1)N1CCCC1 | 4.5
80 | CCN(CC(=O)Nc1c(F)cccc1F)C(=O)c1ccc(N2C(=O)c3ccccc3C2=O)cc1 | 1.38
81 | CCCNC(=O)c1ccc(N2CC3CC(C2)c2cccc(=O)n2C3)c(NC(=O)Nc2ccc(CC)cc2)c1 (stereo not shown) | -78.7
82 | CCOC(=O)C1=C(C)N(CC)C(=S)NC1c1ccc(Cl)cc1 (stereo not shown) | -9.13
83 | O=C(c1cccc(F)c1)N1CCC(c2nc3ccccc3s2)CC1 | -49.9
84 | C/C=C(\C)C(=O)NCCN1C2=NC[C@@H](C)N2C[C@H]1Cc1ccc(O)cc1 | 12.9
85 | CC(NC(=O)c1ccc(C#N)cc1)C1CC2CCC1C2 (stereo not shown) | -58.8
